Experimental data reported in PubChem BioAssay (NCATS).
Where “and” joins values, the source holds several entries; their conditions need not be identical. Equal values may be shown once. Inconclusive results are not listed. Values without a mark were called inactive. Calls of active or inactive are those of the source. Calls come from the whole dose curve; as a rule, active = well fitted inhibition curve with a large enough effect; inconclusive = small, poorly fitted or top-dose-only effect; inactive = flat fitted curve, though single readings scatter.

tested on: KB-3-1; test: Cytotoxic Profiling of Annotated Libraries Using Quantitative High-Throughput Screening (AID 1296008); conditions: Five cell lines viability, CellTiter-Glo ATP luminescence, 48-72 h; max response: hits give low values; note: nearly all actives have a fitted effect of over 60% in size
How it was run: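 Cytotoxicity was measured as CellTiter-Glo ATP luminescence, read after 10 min at room temperature. Compound treatment of the cells lasted 48 or 72 hr at 37 degrees Celsius in a qHTS format.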
% is set by controls: 0 for no effect and ±100 for the full control effect; potency is the fitted concentration of half-maximal effect.

Compound	Potency	max response
CO[C@H](C(=O)[C@@H](O)[C@@H](C)O)C1Cc2cc3cc(O[C@H]4C[C@@H](O[C@H]5C[C@@H](O)[C@H](O)[C@@H](C)O5)[C@@H](O)[C@@H](C)O4)c(C)c(O)c3c(O)c2C(=O)[C@H]1O[C@H]1C[C@@H](O[C@H]2C[C@@H](O[C@H]3C[C@](C)(O)[C@H](O)[C@@H](C)O3)[C@H](O)[C@@H](C)O2)[C@H](O)[C@@H](C)O1 (stereo not given in full)	1.16 µM (active)	–
CCCCCCCCCCCC[n+]1ccc2ccccc2c1	14.6 µM (active)	–
C=CCSSSCC=C	–	-7.72%
CCC(=O)OCC(=O)[C@@]1(OC(=O)CC)[C@H](C)C[C@H]2[C@H]3[C@H]([C@@H](O)C[C@@]21C)[C@@]1(C)C=CC(=O)C=C1C[C@H]3Cl	–	31.3%
CCC(=O)NCCC1CCc2ccc3c(c21)CCO3 (stereo not given)	–	-7.29%
O=C(O)c1cc(=O)c2c3nc4ccccc4oc-3cc(=O)c2[nH]1	–	-4.67%
Cc1c(C)c2c(c(C)c1O)CC[C@@](C)(CCC[C@H](C)CCC[C@H](C)CCCC(C)C)O2	–	4.35% and -16.8%
C[C@]12C=CC(=O)N[C@@H]1CC[C@@H]1[C@@H]2CC[C@]2(C)[C@@H](C(=O)Nc3cc(C(F)(F)F)ccc3C(F)(F)F)CC[C@@H]12	–	5.03%
C=CC1=C(C)C2=CC3=NC(=C(CC(=O)[O-])C4=NC(=C(C)C4=C([O-])[O-])C=c4[n-]c(c(C)c4CC)=CC1=N2)C(CCC(=O)[O-])C3C.[Cu+2].[Na+].[Na+].[Na+] (stereo not given)	–	-6.08%
CC(=O)N(CC(C)C(=O)O)c1c(I)cc(I)c(N)c1I (stereo not given)	–	-8.47%
